Rv3671c protease = Rv3671c (M. tuberculosis) protease inhibition; P9WHR9; inhibition, % at 5.96 µM; 320,000 compounds, 0.048% hits; AID 2606; in the data active = inhibition above about 38%;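 note: extracellular domain of Rv3671c used as enzyme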
Mtb bLac sens = beta-lactam sensitization of Mtb H37Rv | M. tuberculosis H37Rv growth with meropenem, percent inhibition | inhibition, % at 25 µM | 330,000 compounds, 0.27% hits; call rule not given here;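 note: growth measured after seven days incubation then overnight dye step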
PfHsp40 rescue = rescue of PfHsp40-mediated yeast toxicity; 340,000 compounds, 0.68% hits; S. cerevisiae expressing PfHsp40, growth rescue, ATP luminescence; growth rescue, % at 12.5 µM; AID 504582; in the data active = growth rescue above about 28%, passing the limit was not always enough;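 note: yeast W303a lacking pdr1 and pdr3 grown in galactose medium; growth measured after three days at 30 °C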
Yp Topo-I inh = blocks Yersinia pestis topoisomerase I activity. Y. pestis Topo-I cleavage product accumulation, plate reader. activity, % at 10 µM. 360,000 compounds, 0.064% hits; in the data active = activity above about 50%, passing the limit was not always enough
FadD28 binding = M. tuberculosis FadD28 bisubstrate binding inhibition | AID 588549 | 360,000 compounds, 0.22% hits | FadD28 bisubstrate probe binding, fluorescence polarization | inhibition, % at 12.5 µM; in the data active = inhibition above about 8.5%, passing the limit was not always enough
Mtb UGM inh = blocks M. tuberculosis UGM enzyme | P9WIQ1 | purified UGM, fluorescence polarization probe displacement | 320,000 compounds, 0.06% hits | inhibition, % at 10 µM; in the data active = inhibition above about 10%, passing the limit was not always enough
Target sequence (P9WIQ1 whole entry, looked up): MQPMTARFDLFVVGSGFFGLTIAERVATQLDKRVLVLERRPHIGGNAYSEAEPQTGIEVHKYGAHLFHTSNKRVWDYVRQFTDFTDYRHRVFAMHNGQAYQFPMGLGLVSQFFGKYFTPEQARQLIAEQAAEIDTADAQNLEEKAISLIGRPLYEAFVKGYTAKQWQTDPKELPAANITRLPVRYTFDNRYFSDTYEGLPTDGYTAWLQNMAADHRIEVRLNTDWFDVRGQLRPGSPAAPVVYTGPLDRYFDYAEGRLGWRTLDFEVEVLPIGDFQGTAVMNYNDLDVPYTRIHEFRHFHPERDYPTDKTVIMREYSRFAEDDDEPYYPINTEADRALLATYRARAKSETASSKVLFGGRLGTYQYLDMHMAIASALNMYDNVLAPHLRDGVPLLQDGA
Numbers stand for hits; 0 = inactive; ? = inconclusive; - = no result given; ! = a repeat was not active. Hits are enriched below; roughly 0.98% of the tested compounds scored in any of these assays.

SMILES	Rv3671c protease	Mtb bLac sens	PfHsp40 rescue	Yp Topo-I inh	FadD28 binding	Mtb UGM inh
COC(=O)C1=C(C)N(C)C(=O)NC1c1cc2c(cc1[N+](=O)[O-])OCO2 (configuration not stated)	0	0	35	0	0	0
CCS(=O)(=O)c1nc(S(=O)(=O)c2ccc(C)cc2)c(N2CCCCCC2)s1	-	-	-	0	0	-
CN(C)[C@@H]1C(=O)C(C(N)=O)=C(O)[C@@]2(O)C(=O)C3=C(O)c4c(O)cccc4[C@@](C)(O)C3[C@H](O)C12 (some centres not stated)	0	0	?	0	31!	0
COC(=O)C1CC2=C(CCCC2=O)N(Cc2ccccc2)C1=O (configuration not stated)	-	-	0	0	0	-
N#C/C(=C\Nc1ccccc1O)c1nc2ccccc2o1	0	0	452	0	0	0
O=C(c1cccs1)N1CCN(Cc2nc(-c3ccccc3)no2)CC1	-	-	-	0	0	-
COc1cccc(O)c1CN1CCC(C(=O)Nc2ccc(Oc3cccnc3)cc2)CC1	0	0	0	0	0	0
COc1ccc(C(=O)c2ccsc2N)cc1	0	0	0	0	8.6	0
CNC(=O)c1ccccc1Nc1ccc(SC(F)F)cc1	0	0	0	0	0	0
CC(=O)c1cccc(NC(=O)CSc2ccc(-c3ccccn3)nn2)c1	0	0	0	0	0	0
COc1cccc(/C=N/NC(=O)c2nc(-c3ccccc3)cc(-c3ccccc3)n2)c1O	0	0	253.5	0	0	0
O=C(C=P(c1ccccc1)(c1ccccc1)c1ccccc1)c1ccccc1-c1ccccc1C(=O)C=P(c1ccccc1)(c1ccccc1)c1ccccc1	-	-	0	0	0	-
O=c1c2ccccc2c(-c2cccc(C(F)(F)F)c2)nn1-c1ccccc1	0	0	0	0	0	0
O=C(c1cccs1)c1no[n+]([O-])c1C(=O)c1cccs1	0	0	?	0	0	11
CC1(C(=O)NS(=O)(=O)c2ccc(Cl)cc2)CCN1C(=O)Cc1ccccc1Cl (configuration not stated)	-	-	-	0	0	-
CCCCCC/C(C)=C1/SC(=S)NC1=O	0	0	0	0	0	0
CC(C)C(=O)N1CCN(c2nc(-c3ccc(Cl)cc3)cs2)CC1	0	0	0	52.5	0	0
CCOC(=O)C1(C(C)(C)CC)CC(CSc2nc3ccccc3[nH]2)OC1=O (configuration not stated)	0	0	69	0	0	0
C[n+]1c(-c2ccc(C=NNC(=O)c3ccc(C(=O)NN=Cc4ccc(-c5cn6ccccc6[n+]5C)cc4)cc3)cc2)cn2ccccc21	-	-	92	0	0	-
Cc1ccc(NC(=O)c2cc(S(=O)(=O)N3CCCCC3)c[nH]2)cc1Cl	-	-	-	0	0	-
O=[N+]([O-])c1ccc(Cl)cc1Sc1nc2ccccc2o1	0	0	165	0	0	0
COc1ccc2cc(CNCCOCCOCCNCc3ccc4cc(OC)ccc4c3)ccc2c1	-	-	0	0	0	-
CCOC(=O)CSc1nnc(CNC(=O)c2cccc(C)c2)n1C	0	0	47	0	0	0
CSCCC(NC(=O)COc1ccccc1)C(=O)NCC(C)(C)N1CCOCC1 (configuration not stated)	-	-	-	0	0	-
CC(=O)Nc1ccc(-c2ccnc3c2CC(C(=O)Nc2ccc4c(c2)OCO4)O3)cc1 (configuration not stated)	-	-	-	0	0	-
SMILES	Rv3671c protease	Mtb bLac sens	PfHsp40 rescue	Yp Topo-I inh	FadD28 binding	Mtb UGM inh
CCOC(=O)[C@@H](NC(=O)/C=C/[C@H]1O[C@@H](n2cc(C)c(=O)[nH]c2=O)C[C@@H]1O)C(C)C	-	-	-	-	0	-
C/C(=N\N=C(/N)SC1CC(=O)N(c2ccccc2)C1=O)c1cccs1 (configuration not stated)	0	0	0	0	0	0
CN1/C(=C\C(=O)COC(=O)c2ccc([N+](=O)[O-])o2)C(C)(C)c2ccccc21	0	0	35.9	0	0	0
CCCCNC(=O)c1nc(-c2ccncc2)oc1-c1ccccc1	-	-	-	-	0	-
CC(=O)/C=C(\C)Nc1ccccc1O	0	0	43	0	0	0
Cc1ccc(-n2c(CNCc3ccc(F)cc3)nc3ccccc3c2=O)cc1	-	0	55.1	0	0	0
COc1ccc(-c2nc(C#N)c(NCc3ccc(F)cc3)o2)cc1OC	0	0	0	0	11.2	0
